B2AR arrestin = qHTS assay of beta-arrestin-biased ligands of beta2-adrenergic receptor; Beta-2 adrenergic receptor (Homo sapiens), P07550; actives 0.02% (n = 330,000); AID 492947, 2010; Potency, µM (doses to about 46.1 µM), for the others: at the highest dose activation, actives largely listed as activators; beta-arrestin recruitment to beta2AR, cell-based reporter;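 also: 0% = DMSO controls and full agonism = EC100 isoproterenol or metaproterenol; nearly all actives have a fitted effect of over 65% in size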
Gal4-VP16 FLuc = VP16 counterscreen qHTS for inhibitors of ROR gamma transcriptional activity; Potency, µM (top dose mostly 53.6 µM), inactives show at the highest dose activity, negative = inhibition, actives largely listed as inhibitors; Drosophila S2 Gal4-VP16 UAS-luciferase, luminescence, 20 h; actives 3.5% (n = 310,000);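 also: Gal4-VP16 expression switched on by copper sulfate through the metallothionein promoter; nearly all actives have a fitted effect of over 50% in size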
RORg inh = qHTS for inhibitors of ROR gamma transcriptional activity; Nuclear receptor ROR-gamma (Mus musculus), P51450; Drosophila S2 Gal4-RORgamma UAS-luciferase reporter, 20 h; Potency, µM (series often up to 53.6 µM), for inactives: top-dose activity change, negative = inhibition, usual class: inhibitors; actives 5.4% (n = 310,000); AID 2551, 2010; also: nearly all actives have a fitted effect of over 60% in size
Target sequence (P51450 whole entry, looked up, the tested form may be a part): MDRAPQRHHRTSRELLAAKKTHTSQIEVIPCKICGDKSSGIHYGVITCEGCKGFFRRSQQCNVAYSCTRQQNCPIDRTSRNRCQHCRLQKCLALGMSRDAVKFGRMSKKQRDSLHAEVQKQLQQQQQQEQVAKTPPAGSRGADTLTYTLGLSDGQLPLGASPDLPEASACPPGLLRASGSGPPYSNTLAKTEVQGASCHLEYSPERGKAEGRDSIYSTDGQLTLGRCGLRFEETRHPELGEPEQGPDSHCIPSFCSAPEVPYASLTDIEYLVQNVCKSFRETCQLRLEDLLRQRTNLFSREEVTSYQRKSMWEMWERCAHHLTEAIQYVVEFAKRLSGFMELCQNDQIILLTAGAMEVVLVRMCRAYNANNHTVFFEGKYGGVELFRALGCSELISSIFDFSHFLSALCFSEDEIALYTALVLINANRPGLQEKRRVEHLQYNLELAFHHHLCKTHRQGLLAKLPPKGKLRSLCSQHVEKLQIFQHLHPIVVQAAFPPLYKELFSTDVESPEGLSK
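Compounds are pin-transferred onto Drosophila Schneider cells expressing a copper-inducible Gal4–ROR gamma transactivation domain fusion. After 1 hr, copper sulfate is added to 700 uM final; luciferase is read 20 hr later.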
NPSR antagonist = qHTS Assay for Antagonists of the Neuropeptide S Receptor: cAMP Signal Transduction; Q6W5P4; CHO-NPSR cells, cAMP TR-FRET, antagonist mode; Potency, µM (titrated, usually from 38.3 µM), for the others: top-dose activity change, negative = inhibition, most hits filed as inhibitors; actives 1% (n = 220,000); also: nearly all actives have a fitted effect of over 50% in size
* = called active by the depositor; ? = inconclusive; . = not tested or not shown; [ ] = another dose, or the depositor's remark. This is a sample that favours compounds with a hit; in the whole collection about 5.7% have one here. Calls follow the shape of the dose curve; as a rule, active = well fitted curve in the direction sought with a large enough effect; inconclusive = small, poorly fitted or top-dose-only effect, or another doubt; inactive = no such curve, though single readings can be large; an effect the other way counts as inactive or inconclusive. Unless noted, % is scaled to controls: 0 for no effect and ±100 for the full control effect; potency is read from the fitted curve at half-maximal effect.

SMILES | B2AR arrestin | Gal4-VP16 FLuc | RORg inh | NPSR antagonist
S=c1[nH]nc(C2CC2c2ccc(Cl)cc2)n1-c1ccc(Cl)cc1 (centres undefined) | -1.0% | ? | 2.24µM* | -30.1%
COc1ccc(NC(=S)NCc2cccs2)cc1OC | -0.1% | -11.0% | 12.6µM* | 10.5%
COCCCNC(=O)COC(=O)c1ccc(-c2nc3ccccc3s2)s1 | -0.2% | 0.282µM* | 2.82µM* | -8.7%
O=C(N/N=C/c1sc2ccccc2c1O)c1cccc2ccccc12 | 0.2% | 4.47µM* | 1.78µM* | -7.3%
CC(=O)NC(=C(Cl)Cl)S(=O)(=O)c1ccccc1 | 0.1% | ? | 12.6µM* | 5.2%
COc1ccccc1OC(=O)c1cc2ccccc2oc1=O | 0.3% | 5.0% | 0.4% | .
O=C(CSc1nc2ccccc2s1)CSc1nc2ccccc2s1 | 0.1% | -15.8% | -86.4% | -13.1%[46.1 µM]
Cc1nc(Cl)c2c(n1)NC1=C(O2)C(=O)CCC1 | -1.8% | -4.0% | -18.1% | -6.4%
CO/N=C/c1ccc(N2CCN(C(=O)c3cccc(C(F)(F)F)c3)CC2)c([N+](=O)[O-])c1 | -0.1% | ? | ? | -24.2%[46.1 µM]
O=C1c2cccc3cccc(c23)C(=O)N1CCN1CCN(C(=S)Nc2ccc(Cl)cc2)CC1 | -0.5% | -7.1% | 2.82µM* | 21.8%
Cn1c(=O)c([N+](=O)[O-])c(Cl)c2ccccc21 | -0.4% | 12.6µM* | 10µM* | ?
CCC(=O)c1ccc(OCc2ccc(C(=O)c3ccccc3)cc2)cc1 | 0.0% | 7.08µM* | ? | -7.5%
O=C(CSc1nc2ccccc2s1)NNC(=S)Nc1ccc(Br)cc1 | -0.3% | ? | 0.891µM* | -11.3%[46.1 µM]
CCC1=C2CC[C@H]3C(=O)N(CC(=O)OC)C(=O)[C@H]3[C@H]2[C@@]2(C)C(=NCCc3c[nH]c4ccccc34)OC(=O)N2C1=O | . | 4.5% | -8.4% | .
C=CCSc1nc(N(CC)CC)c2sccc2n1 | -3.1% | -16.9% | 11.2µM* | -16.0%[46.1 µM]
CCCOC(=O)c1ccccc1O | . | 1.7% | 8.4% | .
Cc1nc2cnc(Oc3cccc(Cl)c3)nc2n(Cc2ccc(F)cc2)c1=O | . | -6.7% | ? | .
O=C(N/N=C/c1cccnc1)c1ccco1 | 0.6% | ? | 4.9% | -15.3%
COc1ccc2nc(/C=N/NC(=O)[C@H](CCSC)NC(=O)OC(C)(C)C)ccc2c1 | 0.1% | 2.3% | -12.2% | -2.8%
COC(=O)c1cc(S(=O)(=O)NCCN2CCN(c3ccccc3F)CC2)c[nH]1 | -0.9% | 4.0% | -3.8% | .
O=C(NOC(=O)c1c(F)cccc1Cl)c1ccc(Cl)c(Cl)c1 | -0.5% | 27.3% | 32.6% | .
CCN1CCc2nc(NC(=O)c3ccccc3)sc2C1 | . | 11.2µM* | 14.1µM* | -10.7%[46.1 µM]
COC(=O)c1ccc(-c2noc(CN(Cc3nccn3C)C(C)C)n2)cc1 | -0.2% | -6.4% | 10µM* | 4.3%
CC1(C)SC(=S)N(/N=C/c2ccccc2O)C1N(O)C(=O)Nc1ccccc1 (centres undefined) | 0.4% | ? | 17.8µM* | ?
O=C(N/N=C/c1ccc(OC(=O)c2ccc([N+](=O)[O-])cc2)cc1)c1cccnc1 | -0.2% | 5.0% | -10.5% | .
SMILES | B2AR arrestin | Gal4-VP16 FLuc | RORg inh | NPSR antagonist
CC(C)c1ccc(OCC(=O)NNC(=S)NC(=O)c2cccs2)c(Br)c1 | -0.3% | -0.5% | 13.4% | .
O=c1oc2cc(O)c(Cl)cc2c2ccccc12 | -0.4% | -0.6% | -8.9% | 7.94µM*
O=C(Nc1ccc2c(c1)OCCO2)c1cccc(C(=O)Nc2ccc3c(c2)OCCO3)c1 | 0.5% | 11.2% | -13.2% | .
O=C(NNc1nc(-c2ccccc2)c2cc(Br)ccc2n1)c1ccc(S(=O)(=O)N2CCCCC2)cc1 | -1.1% | -13.8% | -43.2% | -8.1%
COc1ccc(C)cc1NC(=O)c1ccoc1C | 0.3% | -0.4% | 10.5% | -3.2%[46.1 µM]
Nc1c(Cl)ncnc1NCc1cccnc1 | -0.1% | 9.3% | -23.9% | .
COCCNC(=S)NC(=O)c1ccc(C(C)(C)C)cc1 | 0.0% | 11.2µM* | 2µM* | -45.3%
COc1cc2c(cc1OC)C1(O)C(=O)c3ccc(O)c(C(=O)O)c3OC1CO2 (centres undefined) | . | 7.2% | -8.5% | .
CO/N=C(\C(=O)N[C@@H]1C(=O)N2C(C(=O)[O-])=C(C[N+]3(C)CCCC3)CS[C@@H]12)c1csc(N)n1 | . | 8.8%[17 µM] | 8.7%[16.9 µM] | .
CCCNC(=S)NC1CCCC1 | -1.1% | ? | 11.2µM* | -3.2%[46.1 µM]
Cn1c2ccccc2c2nnc(NN)nc21 | -0.2% | -0.3% | -12.6% | 5.1%[7.67 µM]
COc1ccc2nc(N=Nc3ccc(N(C)C)cc3)sc2c1 | 0.3% | 1.41µM* | 14.1µM* | -7.5%[46.1 µM]
COc1cc(NC(=S)N2CCC(C(O)(c3ccccc3)c3ccccc3)CC2)cc(OC)c1 | 0.0% | ? | 14.1µM* | -29.8%
CCCn1nnnc1NC(=O)CSc1ccc(Cl)cc1 | 0.2% | 2.24µM* | 0.891µM* | 5.5%[46.1 µM]
COCCn1c(=O)c(-c2cccc(C#N)c2)nc2cnc(N3CCNCC3)nc21 | . | -13.4% | -11.6% | .
CCOc1ccc2[nH]c3c(NCCC(C)C)ncnc3c2c1 | -1.5% | 4.47µM* | ? | .
Cn1cccc1/C=N/NC(=O)Cn1cnc2ccccc21 | -0.1% | ? | 8.91µM* | -5.8%[46.1 µM]
O=C(CNC(=O)c1ccccc1Cl)N/N=C/C=C/c1ccccc1 | -0.2% | -9.1% | -28.9% | 6.2%
O=C(NC(=S)NNS(=O)(=O)c1ccccc1)c1cccnc1 | -0.5% | -9.9% | ? | -11.3%
CC(=O)c1c(C)n(CCO)c2ccc(O)cc12 | -0.1% | -0.7% | 1.8% | -9.9%[46.1 µM]
C=CCNC(=S)NNC(=O)c1csc(CC)c1 | -2.3% | -19.9% | -39.8% | -2.3%
CN(C)C(=O)c1ccc(-c2nc(NCc3ccccc3)c3ccccc3n2)cc1 | . | 17.7% | ? | .
CNC(=S)N/N=C/c1ccco1 | 0.0% | 5.62µM* | 2.51µM* | ?
COc1ccccc1Nc1nc(C)cc(C)c1C(N)=O | -0.6% | 2.0% | 6.8% | 1.3%[46.1 µM]
Cc1ccc(S(=O)(=O)Nc2cc(-c3ccccc3)nn2C)cc1Cl | -0.6% | -6.8% | 12.4% | 25.1%
SMILES | B2AR arrestin | Gal4-VP16 FLuc | RORg inh | NPSR antagonist
COc1ccc(C(=O)Nc2sc(C(=O)N(C)C)c(C)c2C#N)cc1[N+](=O)[O-] | -1.6% | 15.8µM* | ? | -8.9%
Cc1ccc(N2C(=O)c3ccccc3C2O)nc1 (centres undefined) | 0.0% | ? | 7.08µM* | 2.0%
COc1ccc(/C=N\NC(=O)c2cccc([N+](=O)[O-])c2)cc1Cn1cc([N+](=O)[O-])cn1 | -0.6% | -8.9% | -18.4% | 16.7%
Cc1cnc(C(=O)O)cn1 | . | 4.1% | -14.9% | .
CN(CC(=O)Nc1ccc(OC(F)(F)F)cc1)C(=O)/C=C/c1cc2c(cc1[N+](=O)[O-])OCO2 | -0.1% | . | . | .
Cc1ccc(C(C)C)c(OCc2ccc(C(=O)N/N=C/c3cccc(O)c3O)cc2)c1 | 0.1% | 2.51µM* | 1µM* | 10µM*
